Bioassay records as filed in PubChem BioAssay.
Tgondii IFNg: T. gondii growth inhibition under IFN-gamma | activity change, negative = inhibition, % (concentration not given with the values) | AID 1259416 | Toxoplasma gondii growth in IFN-gamma-treated host cells; stronger effect = lower value | 69,000 tested, 3.8% active; in the data active = activity change below about -70%, passing the limit was not always enough;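 note: host cells are HeLa cells infected with Toxoplasma gondii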
The depositor's hits bear a star; i = inactive; ! = not confirmed by another sample. Many of the other results were omitted from the sample, so hits are more common in it than they were.

SMILES | Tgondii IFNg
CCN1CCC2(CC1)OC(=O)C(C)=C2C(=O)Nc1ccc(Cl)cc1 | 91
O=S(=O)(Cc1ccc(Cl)c(Cl)c1)NCCCn1ccnc1 | 54
O=C(O)CSCC(=O)Nc1ccc(N2CCOCC2)nc1N1CCOCC1 | 70
COc1c(C)cc(-c2csc(C(N)=O)c2)cc1C | -72*
O=C(C1CCCCC1)N1CC2(C1)[C@@H](c1ccccc1)[C@@H](CO)N2C(=O)c1cccnc1 | -59
COc1ccc2c(c1)NC1(CCN(C(=O)Nc3ccc(F)cc3)CC1)c1cccn1-2 | 355
COc1ccc(-c2nc(NCCc3ccc(C)cc3)c3ccccc3n2)cc1 | -41
CCSCCNC(=O)CNS(=O)(=O)c1ccc(C)cc1C | 19
Cn1cc(-c2ncnc3c2CCN(c2ncccn2)CC3)cn1 | -4
CCCn1ncc(C(=O)NCc2ccc(-c3noc(C)n3)cc2)c1C | -14
CS(=O)(=O)CC(=O)NC1CCCCC1 | 40
COc1ccccc1-c1ccc(NCC2COCCO2)nn1 (stereo not drawn) | 8
CS(=O)(=O)c1ccc(-c2nc(-c3ccc(F)cc3)c(-c3ccncc3)[nH]2)cc1 | 11
O=C1CC(Sc2ccc(Cl)cc2)C(=O)N1c1cc(F)c(Br)cc1F (stereo not drawn) | -85*
COc1ccc(C(=O)NCCc2sc(-c3ccc(Cl)cc3)nc2C)cc1 | -76*
COC(=O)c1c(NC(=O)C(C)C)sc2c1C(C(=O)OC)CC2 (stereo not drawn) | -94*
Cc1noc(C)c1NC(=O)N(C)C[C@H]1OCc2ccccc2-c2c(n(C)c3ccccc23)C(=O)N([C@@H](C)CO)C[C@H]1C | -41
Cn1c(CCNC(=O)c2cc(-c3ccncc3)nc3ccccc23)nc2ccccc21 | -40
COc1cccc(-c2nc(Cn3nnc(C(=O)Nc4cccc(Cl)c4C)c3C)c(C)o2)c1OC | -16
Cc1cccc(-n2c(=O)c3cc4c(=O)n(-c5cccc(C)c5C)c(=O)c4cc3c2=O)c1C | -1
O=C(NCCc1c[nH]c2ccccc12)c1cc2occc2c(Nc2ccc(F)cc2)n1 | -85*
CCCCCCCCCCCCCCCCCCc1ccc(C(=O)/C=C/C(=O)O)cc1 | 7
O=C(NCCc1csc(-c2ccccc2)n1)[C@H]1CCCN1S(=O)(=O)c1cccc2nsnc12 | -36
COc1cc(CNc2ccc3[nH]c(=O)[nH]c3c2)ccc1OCc1ccccc1 | 163
COCCC(=O)c1cc(-c2ccn(-c3ccccc3)n2)n2ccccc12 | 89
SMILES | Tgondii IFNg
CCN1c2cc(C)ccc2-n2cccc2C12CCN(S(=O)(=O)c1ccc(OC)cc1)CC2 | -91*
Cc1ncsc1CCN(C)c1nc(-c2cccnc2)nc2c1cnn2C | -35
Clc1ccc(-c2nc(C34CC5CC(CC(C5)C3)C4)cs2)cc1 | 68
Cc1cnc(C)c(-c2cc(F)c3c(c2)CC(CNC(=O)C24CC5CC(CC(C5)C2)C4)O3)n1 (stereo not drawn) | -42
COc1cc(/C=C/C2=NNC(=O)CC2)cc(OC)c1OC | -97*
COC(=O)c1c(NC(C)c2ccc(F)cc2)c2cccc(Cl)c2[nH]c1=O (stereo not drawn) | -28
CCN1C(=O)N(Cc2cccc(OC)c2)C(=O)C12CCN(Cc1ccccc1Cl)CC2 | -38
CCN(C)S(=O)(=O)c1csc(C(=O)Nc2ccc(C)cc2)c1 | -69
Cc1nnc(C2CCN(C(=O)C(C)(C)C)CC2)o1 | 20
Cn1c(CCNC(=O)c2cn(CC3CCCNC3)nn2)nc2ccccc21 (stereo not drawn) | 1
COc1ccc(F)c(CN2CCC(NS(C)(=O)=O)CC2)c1Cl | 4
O=C(NC(=O)N1CCOCC1)c1csnn1 | -41
COCC(=O)N1CCc2nc(C(=O)N3CCCCC3)sc2CC1 | 1
CSc1cccc(N(C(=O)c2ccc(C)cc2)C2(C(=O)NCc3ccccc3)CCN(C(C)=O)CC2)c1 | -22
O=C(Cn1ncc2c(N3CCOCC3)ncnc21)Nc1ccccc1 | 119
COc1ccc(CNC(=O)c2nc(Nc3ccccc3)c3ccccc3n2)c(OC)c1 | -54
COc1ccccc1C(=O)NCCc1sc(-c2cccc(F)c2)nc1C | 52
COc1ccc(-c2nc(N3CCN(Cc4ccccc4)CC3)c3ccccc3n2)cc1 | 16
Cc1nc(-c2ccc(F)cc2)sc1-c1ccc(SCc2ccncc2)nn1 | -14
CCCN1CCN(C(=O)c2nc(-c3ccc(C)cc3)n3c2CCCCC3)CC1 | 240
CN(C)C(C(=O)NCc1ccc(N2CCCCC2)cc1)c1ccc(F)cc1 (stereo not drawn) | -15
CC(C)N1CCc2ncn(C)c2C1C(=O)N1CCN(c2ccccc2)CC1 (stereo not drawn) | -29
O=c1[nH]c(=O)n([C@H]2C[C@H](O)[C@@H](CO)O2)cc1Br | -45
CCOc1ccc(OCC)c(S(=O)(=O)Oc2cccc3ccc(C)nc23)c1 | -93*
Cc1ccc(-n2c(SCc3nc(-c4ccccc4Cl)oc3C)nc3c(=O)[nH]cnc32)cc1 | -35
SMILES | Tgondii IFNg
C#C[C@]1(O)CCC2C3CCC4=Cc5oncc5C[C@]4(C)C3CC[C@@]21C (stereo partly drawn) | -74*!
C=C[C@H]1CN2CC[C@H]1C[C@H]2[C@H](O)c1ccnc2ccc(OC)cc12 | -85*
O=C(NCc1scnc1-c1ccccc1)c1ccc(-n2cnnc2)cc1 | -4
Cc1c(CN2CCC3(CC2)C(=O)N(Cc2ccccn2)C(=O)N3Cc2ccccc2)cnn1C | 18
Cc1cc(C)n(C2=NCCN2S(=O)(=O)c2cc(C(F)(F)F)cc(C(F)(F)F)c2)n1 | -90*
CCCc1nc(C(=O)NCc2csc(N3CCOCC3)n2)cs1 | -18
COc1ccc(CNC(=O)Cn2c(=O)n(Cc3ccc(F)cc3)c(=O)c3ccccc32)cc1 | -73*
Cc1cc(Nc2cc(C(F)(F)F)nc3c(Cl)cccc23)on1 | -80*
CC(C)n1nc(CNc2ncccn2)c2c1CN(C(=O)N(C)C)CC2 | -76*
O=C(O)CCCN1CCC(O[C@@H](c2ccc(Cl)cc2)c2ccccn2)CC1 | 34
O=C(O)CS(=O)(=O)/C=C/c1ccccc1 | -4
COc1cccc(CC(=O)N2CCc3nc(-c4ccc(F)cc4)nc(C)c3CC2)c1 | -6
CC(=O)N1CCC2(CC1)OC(=O)C(C)=C2C(=O)NCCCN1CCCCC1C (stereo not drawn) | -6
CN(C)CC(=O)N1Cc2cc(N(C)C)ccc2C1c1cnco1 (stereo not drawn) | -3
O=C(NC1CCCCC1)N1CC2(C1)[C@@H](c1ccccc1)[C@@H](CO)N2CC1CCCC1 | 77
CC(C)(C)C(=O)OCOP(=O)(COCCn1cnc2c(N)ncnc21)OCOC(=O)C(C)(C)C | -80*
COC(=O)C(C)N1CCOc2c(O)cc(-c3cccc(Cl)c3)cc2C1 (stereo not drawn) | -7
COc1ccc(C(=O)NCCc2sc(-c3ccc(OC)cc3)nc2C)cc1 | i
CCOCCCNc1ncc(-c2ccsc2)c(-c2nc(C)cs2)n1 | 8
Cc1ccc(C)c(NC(=O)c2nc(Nc3ccccc3)c3ccccc3n2)c1 | -61
CCN1c2cc(C)ccc2-n2cccc2C12CCN(C(=O)Nc1ccc(F)cc1F)CC2 | -21
Cc1ccc(NC(=O)CSC2=NC(=O)C(Cc3ccccc3)C(=O)N2)cc1 (stereo not drawn) | -26
COc1ccc(-c2nnc3n2C2(CCCC2)Cc2cc(OC)c(OC)cc2-3)cc1 | -11
COc1cccc(C2(O)CCN(CCNC(=O)C3CC=CCC3)CC2)c1 (stereo not drawn) | 9
COc1cc(OC)c(NC(=O)Nc2ccc(-c3nc(-c4ccccc4)co3)cc2)cc1Cl | -85*
CC(C)OC(=O)c1cc(NC(=O)CN2CCOC2=O)ccc1Cl | 3
COc1ccc(S(=O)(=O)N(C)C[C@H]2Oc3c(NC(=O)c4nc5ccccc5s4)cccc3C(=O)N([C@@H](C)CO)C[C@H]2C)cc1 | -82*
